This note sets out measurements from PubChem BioAssay (NCI).

Compounds without any hit were thinned out: in the full panel of roughly 83,000, 20% have a hit.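 Assay: single dose, 48 h. Readout: percent growth (0 = no net growth; negative = cell death). Active: <10.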 A number with no mark means an inactive call. Calls of active or inactive are those of the source.

Among the test systems are HCT-15 colon; HT29 colon; SNB-75 CNS; SNB-19 CNS; PC-3 prostate; SK-MEL-5 melanoma; UACC-62 melanoma; LOX IMVI melanoma; SK-MEL-28 melanoma.
What all share (assay): NCI-60 one-dose screen, 48 h (100 = growth as untreated, 0 = no growth, -100 = all killed)
Conditions in all cases: 10 µM

For the compound `O=[N+]([O-])c1ccc(NCSc2ccc(Cl)cc2)cc1`, the growth is 96.9% in the assay on HCT-15 colon; 107% with HT29 colon; 98.6% in the assay with SNB-75 CNS; 103% in the assay with SNB-19 CNS; 80.9% in the assay with PC-3 prostate; 100% with SK-MEL-5 melanoma. In addition, the growth in the assay with UACC-62 melanoma was 77.8%; in the assay on LOX IMVI melanoma, 81.9%; in the assay on SK-MEL-28 melanoma, 104%.

On to `CCN(CCCNc1cc2c(c(N)c1S(=O)(=O)O)C(=O)c1ccccc1C2=O)c1ccccc1`, for which the growth in the assay with HCT-15 colon was 107%; in the assay on HT29 colon, 104%; with SNB-75 CNS, 88.3%; in the assay on SNB-19 CNS, 95.1%; with PC-3 prostate, 87.1%; in the assay with SK-MEL-5 melanoma it was 95.2%. For the same compound, the growth with UACC-62 melanoma is 92.1%; in the assay with LOX IMVI melanoma it was 94.7%; with SK-MEL-28 melanoma, 102%.

With `N=C1S/C(=C/c2ccc(-c3ccc4c(c3)C(=O)NC4=O)o2)C(=O)N1c1ccc(Br)cc1`, the growth is 47.1% in the assay with HCT-15 colon; 21.9% with HT29 colon; -3.31% (active) in the assay with SNB-75 CNS; 106% with SNB-19 CNS; -2.15% (active) in the assay with PC-3 prostate; 65.5% with SK-MEL-5 melanoma. Further, the growth was 31.8% with UACC-62 melanoma and -19.1% (active) in the assay with SK-MEL-28 melanoma.

Take `COc1ccc(C(=O)N2C=Cc3ccccc3C2C#N)cc1` (stereo not given): the growth in the assay on HCT-15 colon was 90.7%; in the assay on HT29 colon, 110%; in the assay with SNB-75 CNS it was 94.1%; in the assay on SNB-19 CNS, 93.6%; in the assay on PC-3 prostate, 93.2%; with SK-MEL-5 melanoma it was 101%. Besides, the results for the growth in the assay on UACC-62 melanoma, with LOX IMVI melanoma and in the assay with SK-MEL-28 melanoma were 92.5%, 95.4% and 95.3%, respectively.

In the case of `Cc1cc(O)ccc1C1=NN(c2ccc(S(C)(=O)=O)cc2)C(=O)CC1`, the growth in the assay on HCT-15 colon is 44.9%; in the assay on HT29 colon, 38.9%; with SNB-75 CNS, 75.2%; in the assay with SNB-19 CNS, 78.2%; in the assay with PC-3 prostate, 77.9%; in the assay with SK-MEL-5 melanoma, 68.3%. Moreover, the figures for the growth with UACC-62 melanoma, in the assay on LOX IMVI melanoma and in the assay on SK-MEL-28 melanoma were 52.9%, 67.5% and 81.2%, respectively.

Turning to `CC(=O)Nc1ccc(S(=O)(=O)c2ccnc3cc(Cl)ccc23)cc1`, the growth was 63.8% in the assay on HCT-15 colon; 93.7% in the assay with HT29 colon; 76.5% in the assay on SNB-75 CNS; 102% in the assay with SNB-19 CNS; 96% in the assay with PC-3 prostate; 71.8% in the assay with SK-MEL-5 melanoma. Also, the results for the growth in the assay with UACC-62 melanoma, in the assay on LOX IMVI melanoma and in the assay on SK-MEL-28 melanoma were 77.7%, 73.7% and 78.1%, respectively.

`COc1ccc(/C=C2/SC(=S)NC2=O)c(OC)c1OC`: the growth in the assay with HCT-15 colon is 75.6%; in the assay on HT29 colon it was 98.3%; in the assay with SNB-75 CNS it was 77.8%; in the assay on SNB-19 CNS it was 88.2%; in the assay with PC-3 prostate, 75.6%; in the assay with SK-MEL-5 melanoma, 73.8%. The results for the growth in the assay on UACC-62 melanoma, in the assay with LOX IMVI melanoma and in the assay on SK-MEL-28 melanoma were 68.6%, 65.9% and 86.9%, respectively.

Take `O=C(/C=C/c1cccc(B(O)O)c1)c1cccc(B(O)O)c1`: the growth is -40.4% (active) with HCT-15 colon; -46.5% (active) with HT29 colon; 45.3% with SNB-75 CNS; 43.9% in the assay with SNB-19 CNS; 26.1% with PC-3 prostate; 22.1% in the assay on SK-MEL-5 melanoma. The growth in the assay on LOX IMVI melanoma was -85.6% (active); in the assay with SK-MEL-28 melanoma it was -21.4% (active).

With `Nc1c(Br)cc(Br)c2c1[nH]c(=O)c1ccccc12`, the growth in the assay with HCT-15 colon was 75.2%; in the assay with HT29 colon it was 98.4%; in the assay with SNB-75 CNS, -33.9% (active); in the assay with SNB-19 CNS, 94.1%; in the assay with PC-3 prostate, 80.3%; in the assay on SK-MEL-5 melanoma it was 71.3%. The growth is 87.6% with UACC-62 melanoma, 83.7% in the assay on LOX IMVI melanoma and 86.8% in the assay on SK-MEL-28 melanoma.

Turning to `C[C@]12CC[C@@H]3c4ccc(OS(=O)(=O)O)cc4CC[C@H]3[C@@H]1CC[C@@H]2NS(=O)(=O)c1ccc(-c2ccccc2)cc1`, the growth was 52.6% with HCT-15 colon; 50% in the assay on HT29 colon; 75.6% with SNB-75 CNS; 89.6% with SNB-19 CNS; 41% with PC-3 prostate; 67.4% in the assay with SK-MEL-5 melanoma. Besides, the values for the growth in the assay on UACC-62 melanoma and in the assay on SK-MEL-28 melanoma were 79.1% and 95.8%, respectively.

Turning to `CC(C)(C)c1ccc(S(=O)(=O)N[C@H]2CC[C@H]3[C@@H]4CCc5cc(O)ccc5[C@H]4CC[C@]23C)cc1`, the growth in the assay with HCT-15 colon was 34.7%; in the assay on HT29 colon it was 10.2%; in the assay on SNB-75 CNS it was 55.4%; with SNB-19 CNS, 80.6%; in the assay on PC-3 prostate, 30.6%; in the assay with SK-MEL-5 melanoma, 40.4%. The growth in the assay with UACC-62 melanoma is 61.2%; with SK-MEL-28 melanoma, 79.1%.

For `CCN(CC)c1ccc(/C=C2\SC(=O)C(Nc3nnc(-c4cccnc4SCc4ccccc4)o3)C2=O)cc1` (stereo not given), the growth with HCT-15 colon is 15.2%; with HT29 colon it was 3.09% (active); in the assay with SNB-75 CNS it was 44.1%; in the assay with SNB-19 CNS, 63.5%; in the assay with PC-3 prostate, 16.9%; in the assay on SK-MEL-5 melanoma it was 27.4%. In addition, the growth with UACC-62 melanoma was 30.2%; with LOX IMVI melanoma, 42.3%; with SK-MEL-28 melanoma, 50.8%.

Regarding `CCOC(=O)C1=CSC2=NC3=C(CCC/C3=C\c3cc(OC)c(OC)c(OC)c3)C(c3cc(OC)c(OC)c(OC)c3)N12` (stereo not given), the growth in the assay on HCT-15 colon was 57.7%; in the assay with HT29 colon, 12.9%; in the assay with SNB-75 CNS, 39.1%; with SNB-19 CNS, 85.1%; with PC-3 prostate, 77.1%; in the assay on SK-MEL-5 melanoma, 60.3%. The growth in the assay with UACC-62 melanoma was 74.4%; with LOX IMVI melanoma, 23%; in the assay on SK-MEL-28 melanoma, 67.2%.

In the case of `Cc1cccc(N=Cc2ccccc2O)c1C`, the growth in the assay with HCT-15 colon is 108%; in the assay on HT29 colon, 97.7%; in the assay on SNB-75 CNS, 97.3%; in the assay with SNB-19 CNS it was 90.5%; in the assay with PC-3 prostate it was 94.6%; in the assay with SK-MEL-5 melanoma, 103%. The figures for the growth in the assay with UACC-62 melanoma and in the assay with SK-MEL-28 melanoma were 95.2% and 106%, respectively.

In the case of `CCN(CC)CCN1c2nc3ccccc3cc2Sc2cc3ccccc3nc21`, the growth was 3.28% (active) with HCT-15 colon; -92.3% (active) in the assay with HT29 colon; -7.91% (active) with SNB-75 CNS; 36.4% in the assay with SNB-19 CNS; -13.8% (active) in the assay on PC-3 prostate; -68.1% (active) in the assay with SK-MEL-5 melanoma. The growth is -0.283% (active) in the assay with UACC-62 melanoma, -100% (active) with LOX IMVI melanoma and -50.4% (active) in the assay with SK-MEL-28 melanoma.
